Data published in PubChem BioAssay (NCI).
About 83,000 compounds went through this panel and 20% of them were active in at least one assay; those are over-represented in the sample as a whole.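 Cell lines were cultured in 96-well plates, exposed to a single compound concentration, and assessed for percent growth 48 hours later.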 A number with no mark means an inactive call. Active and inactive are the calls of the source. The calls were made as follows: active = growth percent below 10; inactive = the rest.

Legend:
Test in all cases: NCI-60 one-dose screen, 48 h (100 = growth as untreated, 0 = no growth, -100 = all killed)
Conditions in all cases: 10 µM unless noted
HCT-15 colon = test system: HCT-15 colon
HT29 colon = test system: HT29 colon
SNB-75 CNS = test system: SNB-75 CNS
SNB-19 CNS = test system: SNB-19 CNS
U251 CNS = test system: U251 CNS
PC-3 prostate = test system: PC-3 prostate
SK-MEL-5 melanoma = test system: SK-MEL-5 melanoma
UACC-62 melanoma = test system: UACC-62 melanoma
LOX IMVI melanoma = test system: LOX IMVI melanoma
SK-MEL-28 melanoma = test system: SK-MEL-28 melanoma
SK-MEL-2 melanoma = test system: SK-MEL-2 melanoma
UO-31 renal = test system: UO-31 renal
TK-10 renal = test system: TK-10 renal
ACHN renal = test system: ACHN renal
CAKI-1 renal = test system: CAKI-1 renal
A498 renal = test system: A498 renal
CCRF-CEM leukemia = test system: CCRF-CEM leukemia
MOLT-4 leukemia = test system: MOLT-4 leukemia
SN12C renal = test system: SN12C renal
EKVX NSCLC = test system: EKVX NSCLC

Row | Structure (SMILES) | growth (HCT-15 colon) | growth (HT29 colon) | growth (SNB-75 CNS) | growth (SNB-19 CNS) | growth (U251 CNS) | growth (PC-3 prostate) | growth (SK-MEL-5 melanoma) | growth (UACC-62 melanoma) | growth (LOX IMVI melanoma) | growth (SK-MEL-28 melanoma) | growth (SK-MEL-2 melanoma) | growth (UO-31 renal) | growth (TK-10 renal) | growth (ACHN renal) | growth (CAKI-1 renal) | growth (A498 renal) | growth (CCRF-CEM leukemia) | growth (MOLT-4 leukemia) | growth (SN12C renal) | growth (EKVX NSCLC)
1 | Brc1ccsc1Br | 111% | 105% | 83.5% | 106% | 109% | 107% | 106% | 109% | 108% | 106% | 101% | 91.3% | 109% | 112% | 99.6% | 141% | 102% | 108% | – | –
2 | O=C(NNC(=O)c1cccc(Cl)c1)c1ccccc1 | 114% | 104% | 99.4% | 119% | 100% | 91.1% | 101% | 123% | 105% | 119% | 100% | 99.3% | 117% | 130% | 103% | 73.2% | 98.4% | 100% | 106% | –
3 | O=[N+]([O-])c1ccc(N/N=C\c2ccc(O)cc2O)nc1 | 29.8% | 90.2% | 53.6% | 58.6% | 28.4% | 49.5% | 13.7% | 43.9% | 24.7% | 64.1% | – | 28.1% | 22.7% | 26.8% | 4.77% (active) | 107% | 18.8% | 13.6% | 50.9% | 29.3%
4 | N=C(N)c1ccc(-c2ccc(-c3cccs3)s2)cc1F | -66.8% (active) | -82.1% (active) | -96.5% (active) | -65.1% (active) | -86.6% (active) | -72.4% (active) | -98% (active) | -79.7% (active) | -76.7% (active) | -96% (active) | -80.2% (active) | -89.7% (active) | -94.3% (active) | -84.5% (active) | -72.6% (active) | -92.7% (active) | – | -55.5% (active) | -65.3% (active) | –
5 | COc1ccc(-c2ccc(-c3ccc(C(=N)N)s3)s2)cc1 | -73.7% (active) | -81.9% (active) | -84.2% (active) | -61.9% (active) | -70.3% (active) | -92.8% (active) | -97.8% (active) | -91% (active) | -74.7% (active) | -75.5% (active) | -78.4% (active) | -71.4% (active) | -90.7% (active) | -92.8% (active) | -82.8% (active) | -73.9% (active) | – | -56.2% (active) | -51.8% (active) | –
6 | O=C1c2cccc3cccc(c23)C(=O)N1CCCCCCCCCCN1C(=O)c2cccc3cccc(c23)C1=O | 102% | 106% | 80.8% | 104% | 100% | 103% | 102% | 99.8% | 102% | 109% | 93.6% | 99.4% | 121% | 96.2% | 98% | 105% | – | 107% | 100% | –
7 | O=c1nc(-c2ccccc2)c2cc(-c3ccc(N4CCOCC4)cc3)ccc2[nH]1 | 74% | 84.5% | 106% | 87.4% | 69.9% | 70.9% | 83.6% | 74.3% | 74.5% | 91.8% | 81.6% | 66% | 68.1% | 71.6% | 74.8% | 88.6% | – | 71.2% | 79.4% | –
8 | C=C1C(=O)O[C@H]2[C@H]1CC/C(COC(=O)NCc1[nH]nc3ccccc13)=C\CC[C@@]1(C)O[C@@H]21 | 5.35% (active) | -32.6% (active) | 64.9% | 67.8% | 27.5% | 28.8% | 25.7% | 16.5% | -17.2% (active) | 30.3% | 30.9% | – | -4.85% (active) | 14.4% | 16.6% | 94.3% | -6.22% (active) | -12.7% (active) | 35.4% | –
9 | COc1ccc(-c2nn(C(=O)NCCN(C)C)cc2-c2ccncc2)cc1Cl | 33.5% | 15.3% | -20% (active) | 54.8% | 31.1% | 63.5% | 20.5% | 34.6% | 25.6% | 39.4% | 32.7% | – | 17.1% | 47.8% | 51.1% | 34.2% | 47.9% | 34.3% | 49.6% | –
10 | Cc1cccc2nc3ccccc3c(Nc3ccc(NS(C)(=O)=O)cc3)c12 | 37.2% | 46% | 68.3% | 59.7% | 15.8% | 66.7% | 48.3% | 63.4% | 33.8% | 73% | 112% | – | 78.6% | -27.1% (active) | 23.4% | 45.3% | – | – | 38.9% | –
11 | Cn1cnc([N+](=O)[O-])c1S(=O)(=O)Oc1cccc2ccccc12 | 1.87% (active) | 10.9% | 83.2% | 98.8% | 57.6% | 57.4% | 93% | 80.7% | -45.1% (active) | – | 85% | -31% (active) | 96.3% | 4.28% (active) | -20.9% (active) | 97.6% | -1.53% (active) | 32.8% | 79.2% | 97.1%
12 | COc1cccc(C2C(C#N)=C(N)Oc3cc4c(cc32)OCO4)c1 (stereo not given) | 16.4% | 8.91% (active) | 8.73% (active) | 39.2% | 23.4% | 27.4% | 4.73% (active) | 33.6% | 23.1% | 43% | – | – | – | 29.3% | 52.4% | 1.43% (active) | 17.4% | 19.4% | 23.8% | 47.9%
13 | COc1ccccc1CNCCCN1C(=O)c2ccc3c4c(ccc(c24)C1=O)C(=O)N(CCCNCCCN)C3=O | 8.83% (active) | -31.5% (active) | 46% | 11.9% | -72.5% (active) | 18.7% | -97.8% (active) | -50% (active) | -7.09% (active) | 22.7% | – | 23.3% | 33.3% | 9.16% (active) | 31.9% | 14.9% | 7.88% (active) | -24.5% (active) | -56.8% (active) | 34.7%
14 | C=CCN1C(=O)/C(=c2\sc3n(c2=O)C2C(NN=3)N(CC)C(=O)N2CC)c2ccccc21 (stereo not given) | 15.7% | 6.59% (active) | 23.8% | 26.8% | 22.8% | 22% | 18.5% | 26.1% | 28.9% | 62.4% | – | 48.3% | 60.6% | 37.6% | 43.2% | 10.7% | 12.8% | 19.1% | 35.8% | 37.3%
15 | COc1ccc(-c2conc2-n2nc(-c3ccccc3)nc2-c2ccccc2)cc1 | 107% | 102% | 98.3% | 104% | 106% | 95.6% | 101% | 103% | 92.6% | – | 103% | 73.2% | 137% | 97.2% | 83.8% | 120% | 106% | 99.1% | 101% | 101%
16 | Clc1ccc(Cl)c(N=Cc2ccc3c(c2)OCO3)c1 | 106% | 110% | 103% | 107% | 104% | 107% | 106% | 103% | 95.2% | – | 109% | 86.6% | 107% | 114% | 94.6% | 91.6% | 106% | 106% | 105% | 98.8%
17 | COc1cc(NC(=O)CSc2nc3ccc(Cl)cc3c(=O)n2-c2ccccc2)cc(OC)c1OC | 99.6% | 110% | 71.6% | 99.9% | 92.5% | 80.6% | 83.8% | 75% | 90.8% | – | 99.8% | 51% | 120% | 92.1% | 83.3% | 46.6% | 70.5% | – | 94.3% | 76.4%
